According to PubChem BioAssay:
The source made the active and inactive calls.

Key:
[1] = target: Albumin (Bos taurus) (UniProt P02769); assay: compounds binding labelled BSA control protein – biochemical, small-molecule microarray, Alexa647 label, 635/667 nm fluorescence, artefact control for SMM control protein annotation, profiling panel (AID 1118); details: BSA-A647 binding, fluorescence 635 nm, higher = more signal;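 further: score merges 667 nm emission intensity and signal-to-noise per printed compound spot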
Albumin (Bos taurus), sequence (P02769 whole entry, looked up): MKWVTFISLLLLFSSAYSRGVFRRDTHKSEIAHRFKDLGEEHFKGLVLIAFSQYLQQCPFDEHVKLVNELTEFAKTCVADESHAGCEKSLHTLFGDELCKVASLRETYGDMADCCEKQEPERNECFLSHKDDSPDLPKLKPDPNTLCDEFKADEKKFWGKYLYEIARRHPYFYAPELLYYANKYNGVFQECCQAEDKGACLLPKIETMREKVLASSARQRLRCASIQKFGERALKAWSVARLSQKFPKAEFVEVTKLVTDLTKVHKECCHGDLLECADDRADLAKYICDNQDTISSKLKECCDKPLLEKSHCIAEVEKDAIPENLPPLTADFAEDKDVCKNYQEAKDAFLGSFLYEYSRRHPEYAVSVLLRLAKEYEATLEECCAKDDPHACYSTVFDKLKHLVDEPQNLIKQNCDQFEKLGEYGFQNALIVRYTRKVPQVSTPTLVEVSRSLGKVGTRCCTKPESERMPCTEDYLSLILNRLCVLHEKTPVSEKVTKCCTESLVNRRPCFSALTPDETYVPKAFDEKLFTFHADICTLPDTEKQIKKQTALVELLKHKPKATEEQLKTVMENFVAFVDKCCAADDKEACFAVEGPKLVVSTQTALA

[2] = probe aXIP binding to arrayed compounds – biochemical, NeuroSMM set, 635/667 nm fluorescence, primary screen (AID 1119); details: small-molecule microarray, higher = more signal, called active from +8 up or from −8 down;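 further: probe is the protein aXip251-270 applied at 1 µg/mL to compound-printed slides; binding of probe to printed compounds measured as 667 nm fluorescence plus signal to noise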
[3] = probe aNOTCH3 binding on compound microarray – biochemical, small-molecule microarray, 635/667 nm fluorescence, primary screen (AID 1120); details: higher = more signal;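 further: probe is a biotin-tagged antibody raised against NOTCH3 rather than NOTCH3 protein; score merges spot fluorescence near 667 nm with spot signal to noise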
[4] = probe aNOTCH2 binding on compound microarray – biochemical, small-molecule microarray, 635/667 nm fluorescence, primary screen (AID 1121); details: higher = more signal;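 further: score merges feature fluorescence read at 667 nm with its signal to noise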
[5] = target: Carbonic anhydrase 2 (Homo sapiens) (UniProt P00918); assay: compounds binding carbonic anhydrase 2 – biochemical, small-molecule microarray, Alexa647-labelled CAII, profiling panel (AID 1122); details: CAII-A647 binding fluorescence, higher = more signal
[6] = COS7 lysate on small-molecule microarray, probe aHis, 635 nm (AID 1123); details: COS7 cell lysate, fluorescence, higher = more signal;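 further: z-score combines 667nm fluorescence intensity with signal-to-noise per printed compound spot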
[7] = probe aLAP1 signal on lysate-treated microarray – cell lysate, small-molecule microarray, COS7 lysate, primary screen (AID 1124); details: probe aLAP1, fluorescence, higher = more signal;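 further: lysate comes from COS7 cells expressing LAP1 and is applied at 0.3 µg/mL; score merges spot fluorescence near 667 nm with signal-to-noise over triplicate slides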
[8] = test system: Sam68 (KHDRBS1); assay: compounds binding KHDRBS1 protein – biochemical, small-molecule microarray, 635 nm fluorescence, primary screen (AID 1125); details: higher = more signal;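 further: score merges 667 nm channel intensity with signal to noise over triplicate slides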
[9] = test system: Chordin-like protein 2 (CHRDL2); assay: compounds binding chordin-like 2 – biochemical, small-molecule microarray, 635 nm fluorescence, primary screen (AID 1126); details: fluorescence 635 nm, higher = more signal;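 further: printed compound slides probed with Chrdl2 protein at 4 µg/mL for 1 h at 4 C; score merges 667 nm emission intensity with signal to noise over three replicate slides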
[10] = target: Concanavalin-A (Canavalia ensiformis) (UniProt P02866); assay: compounds binding concanavalin A lectin – biochemical, small-molecule microarray, Alexa647 label, 635 nm, artefact control for SMM control protein annotation, primary screen (AID 1127); details: ConA-A647 binding fluorescence, higher = more signal;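 further: z combines 667 nm emission intensity with signal-to-noise across three replicate slides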
Concanavalin-A (Canavalia ensiformis), sequence (P02866 whole entry, looked up): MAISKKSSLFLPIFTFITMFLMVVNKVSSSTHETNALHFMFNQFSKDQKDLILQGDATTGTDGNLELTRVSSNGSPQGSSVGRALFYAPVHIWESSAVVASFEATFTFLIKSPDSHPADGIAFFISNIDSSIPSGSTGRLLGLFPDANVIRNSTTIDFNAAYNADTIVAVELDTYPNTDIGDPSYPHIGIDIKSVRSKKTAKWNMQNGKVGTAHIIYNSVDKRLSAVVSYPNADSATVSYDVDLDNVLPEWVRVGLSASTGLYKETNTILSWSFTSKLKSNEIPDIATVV

[11] = compounds binding Alexa647 anti-His antibody – biochemical, small-molecule microarray, 635 nm fluorescence, artefact control for SMM control protein annotation, primary screen (AID 1128); details: higher = more signal;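 further: score merges feature fluorescence with signal-to-noise for each printed compound spot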
[12] = test system: Human papillomavirus type 1a E7 protein (residues 1-88); assay: HPV1a E7 small-molecule binders, primary screen, biochemical, small-molecule microarray, residues 1-88, 635 nm (AID 1129); details: small-molecule microarray binding, fluorescence 635 nm; higher = more signal
[13] = target: Focal adhesion kinase 1 (Homo sapiens) (UniProt Q05397); assay: PTK2 protein binding on printed compound slides – biochemical, small-molecule microarray, 635/667 nm fluorescence, BSA, DTT, primary screen (AID 1130); details: 635 nm fluorescence, higher = more signal;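 further: composite of spot emission at 667 nm and signal to noise over triplicate slides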
Focal adhesion kinase 1 (Homo sapiens), sequence (Q05397 whole entry, looked up): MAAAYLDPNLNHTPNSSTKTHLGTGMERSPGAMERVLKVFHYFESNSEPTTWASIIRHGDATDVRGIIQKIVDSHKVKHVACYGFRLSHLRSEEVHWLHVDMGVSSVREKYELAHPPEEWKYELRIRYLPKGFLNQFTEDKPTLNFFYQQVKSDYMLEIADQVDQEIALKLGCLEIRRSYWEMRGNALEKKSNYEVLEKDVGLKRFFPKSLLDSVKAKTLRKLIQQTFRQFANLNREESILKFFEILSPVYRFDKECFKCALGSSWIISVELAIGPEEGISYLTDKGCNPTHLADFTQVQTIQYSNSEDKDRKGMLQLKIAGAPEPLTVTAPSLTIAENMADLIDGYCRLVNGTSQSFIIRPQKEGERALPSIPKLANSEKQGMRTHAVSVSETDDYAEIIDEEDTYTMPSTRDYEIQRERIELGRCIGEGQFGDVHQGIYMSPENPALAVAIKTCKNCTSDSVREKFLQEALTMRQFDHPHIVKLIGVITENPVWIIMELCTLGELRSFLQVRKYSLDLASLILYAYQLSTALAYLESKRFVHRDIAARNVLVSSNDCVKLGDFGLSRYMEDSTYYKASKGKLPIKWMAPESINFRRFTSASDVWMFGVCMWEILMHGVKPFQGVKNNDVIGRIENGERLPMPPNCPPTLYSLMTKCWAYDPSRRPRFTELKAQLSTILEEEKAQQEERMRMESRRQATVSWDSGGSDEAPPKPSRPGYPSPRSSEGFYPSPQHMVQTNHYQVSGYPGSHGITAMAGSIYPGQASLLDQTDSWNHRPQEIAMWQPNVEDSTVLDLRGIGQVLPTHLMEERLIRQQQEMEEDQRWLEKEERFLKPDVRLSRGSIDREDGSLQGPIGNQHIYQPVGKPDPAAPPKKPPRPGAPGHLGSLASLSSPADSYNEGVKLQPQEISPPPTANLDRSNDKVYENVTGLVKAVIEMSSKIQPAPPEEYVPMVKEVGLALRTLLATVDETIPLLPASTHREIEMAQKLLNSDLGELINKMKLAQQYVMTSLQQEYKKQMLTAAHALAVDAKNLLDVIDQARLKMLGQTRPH

[14] = test system: Fibrinogen (Alexa647-labelled); assay: Alexa647-fibrinogen binding to printed small molecules – biochemical, small-molecule microarray, 635/667 nm fluorescence, artefact control for SMM control-protein annotation, profiling panel (AID 1131); details: fibrinogen-A647 binding fluorescence, higher = more signal;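 further: z-score merges 667 nm fluorescence with per-spot signal-to-noise over triplicate slides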
[15] = target: Follistatin (Homo sapiens) (UniProt P19883); assay: FST protein binding to printed compounds – biochemical, small-molecule microarray, 635/667 nm fluorescence, primary screen (AID 1132); details: 635 nm fluorescence, higher = more signal
Follistatin (Homo sapiens), sequence (P19883 whole entry, looked up): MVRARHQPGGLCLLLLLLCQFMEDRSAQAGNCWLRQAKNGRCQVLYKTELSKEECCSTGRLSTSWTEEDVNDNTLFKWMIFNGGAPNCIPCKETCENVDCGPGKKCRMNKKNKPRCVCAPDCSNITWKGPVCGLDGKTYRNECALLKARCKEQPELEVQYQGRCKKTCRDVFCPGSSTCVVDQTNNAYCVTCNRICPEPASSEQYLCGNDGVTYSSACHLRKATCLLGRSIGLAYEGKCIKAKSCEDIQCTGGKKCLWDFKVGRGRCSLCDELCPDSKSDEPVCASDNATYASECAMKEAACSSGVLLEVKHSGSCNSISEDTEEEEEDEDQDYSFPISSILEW

[16] = target: Fibroblast growth factor 2 (Homo sapiens) (UniProt P09038); assay: basic fibroblast growth factor binding to printed compounds – biochemical, small-molecule microarray, 635/667 nm fluorescence, primary screen (AID 1133); details: FGF2, fluorescence 635/667, higher = more signal
Fibroblast growth factor 2 (Homo sapiens), sequence (P09038 whole entry, looked up): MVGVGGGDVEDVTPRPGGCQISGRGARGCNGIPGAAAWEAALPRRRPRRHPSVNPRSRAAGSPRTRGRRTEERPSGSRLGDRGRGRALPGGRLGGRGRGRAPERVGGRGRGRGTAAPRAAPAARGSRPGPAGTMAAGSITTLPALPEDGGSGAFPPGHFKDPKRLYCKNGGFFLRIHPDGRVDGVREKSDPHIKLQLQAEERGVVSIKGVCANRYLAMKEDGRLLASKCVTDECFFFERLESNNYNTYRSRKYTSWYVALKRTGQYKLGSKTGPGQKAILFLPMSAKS

[17] = JC-1 mitochondrial potential readout, lung cancer cells – cell-based, A549, JC-1 fluorescence, basal, 24 h, 100 nL, profiling panel (AID 1138); details: higher = more signal;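 further: A549 lung adenocarcinoma cells under basal conditions with no added stimulus; test concentration not given here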
[18] = test system: Lefty1; assay: Lefty1 protein binding to printed compounds – biochemical, small-molecule microarray, 635/667 nm fluorescence, primary screen (AID 1139); details: fluorescence 635/667, higher = more signal
[19] = test system: wheat germ agglutinin (Triticum aestivum), Alexa647-labelled; assay: Alexa647-WGA lectin binding to printed small molecules – biochemical, small-molecule microarray, 635/667 nm fluorescence, artefact control for SMM control-protein annotation, profiling panel (AID 1140); details: WGA-A647 binding, 635 nm fluorescence, higher = more signal;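 further: score merges 667 nm feature emission with signal to noise over triplicate slides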
[20] = target: Luciferin 4-monooxygenase (Photinus pyralis) (UniProt P08659); assay: inhibition of purified Photinus pyralis luciferase – biochemical, luminescence, purified enzyme, 2006 set, primary screen (AID 1141); details: purified firefly luciferase, SteadyGlo luminescence, 30 min; higher = more signal, called active from +8 up or from −8 down;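 further: cell-free assay with purified firefly luciferase at 100 ng per well in PBS; test concentration not given here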
Luciferin 4-monooxygenase (Photinus pyralis), sequence (P08659 whole entry, looked up): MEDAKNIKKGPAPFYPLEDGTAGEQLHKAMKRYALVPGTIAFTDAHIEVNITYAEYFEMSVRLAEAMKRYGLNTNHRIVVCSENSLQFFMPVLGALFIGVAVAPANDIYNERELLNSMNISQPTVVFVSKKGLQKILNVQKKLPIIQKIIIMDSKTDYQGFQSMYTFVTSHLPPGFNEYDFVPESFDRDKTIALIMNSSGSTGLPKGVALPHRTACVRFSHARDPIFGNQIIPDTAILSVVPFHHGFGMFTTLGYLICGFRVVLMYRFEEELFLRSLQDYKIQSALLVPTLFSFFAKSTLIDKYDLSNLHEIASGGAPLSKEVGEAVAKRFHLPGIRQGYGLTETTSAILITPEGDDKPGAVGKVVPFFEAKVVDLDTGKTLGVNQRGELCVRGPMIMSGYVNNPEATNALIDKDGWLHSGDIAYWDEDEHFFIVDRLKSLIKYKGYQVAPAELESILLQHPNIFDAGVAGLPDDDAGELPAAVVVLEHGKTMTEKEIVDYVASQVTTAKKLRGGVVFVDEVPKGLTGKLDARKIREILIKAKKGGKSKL

Compound	composite z-score [1]	composite Z-score [2]	composite z-score [3]	composite z-score [4]	composite z-score [5]	composite z-score [6]	composite z-score [7]	composite z-score [8]	composite z-score [9]	composite z-score [10]	composite z-score [11]	composite z-score [12]	composite z-score [13]	composite z-score [14]	composite z-score [15]	composite z-score [16]	z-score [17]	composite z-score [18]	composite z-score [19]	z-score [20]
CCOC(=O)C1CCCCN1 (stereo not given)	0.351	0.104 (inactive)	0.77	0.435	0.175	0.437	0.471	0.983	0.47	0.562	0.313	0.859	-0.0288	0.367	0.599	0.522	-0.0223	0.589	0.109	0.48 (inactive)
Cc1ccccc1C(O)C1C=CC2C(=O)N(C)C(=O)C2N1N(c1ccccc1)c1ccccc1 (stereo not given)	0.25	0.111 (inactive)	0.84	0.473	0.833	-0.266	0.307	-1.29	0.682	-0.752	1.13	-0.298	-0.128	0.354	0.799	-0.0234	0.429	-0.543	0.641	-0.609 (inactive)
O=C1OCCC/C=C\[C@H]2OC34C=CCN(CCN5CCOCC5)C(=O)[C@H]3N(CCCCCCO)C(=O)[C@@H]4C12 (stereo not given in full)	0.719	1.02 (inactive)	-0.0947	-0.144	0.867	0.817	1.57	0.184	-0.394	-0.324	3.45	0.167	-0.447	-0.613	-0.318	-0.25	1.13	0.337	0.33	-1.05 (inactive)
CN1C(=O)C2C=CC(C(O)c3cccc4ccccc34)N(N3CCCCC3)C2C1=O (stereo not given)	0.918	0.353 (inactive)	0.246	0.0502	0.586	2.75	0.59	1.31	-0.227	1.17	2.11	1.15	0.127	0.853	1.23	0.225	-0.0645	0.789	1.3	-0.848 (inactive)
COC(=O)C(CC#Cc1ccc2c(c1)[C@]1(C(=O)N2)[C@H](C(=O)N2CCN(c3ncccn3)CC2)[C@H]2C(=O)O[C@H](c3ccccc3)[C@H](c3ccccc3)N2[C@@H]1c1ccc(OCCO)cc1)C(=O)OC	0.535	-0.425 (inactive)	0.207	-0.0821	0.259	1.41	-0.192	1.3	0.621	1.07	2.65	1.25	0.179	0.982	1.38	1.63	-1.35	1.31	1.03	-1.22 (inactive)
CO[C@H]1O[C@H](CO)[C@@H](OC(=O)Nc2ccc3c(c2)OCO3)[C@H](OC(=O)c2cc3ccccc3[nH]2)[C@H]1OC(=O)c1cc2ccccc2[nH]1	0.429	0.993 (inactive)	-0.0932	-0.0875	0.402	-0.0481	0.0757	0.12	0.725	-0.391	0.935	-0.174	0.622	-0.3	0.372	0.791	-1.56	0.366	-0.0971	-2.78 (inactive)
COC(=O)c1cn(C[C@@H](Cc2ccccc2)NC(=O)N[C@H](CO)CCc2oc(C(C)=O)c(C(=O)OC)c2C(=O)OC)nn1	-0.0181	0.055 (inactive)	0.134	-0.128	0.182	0.5	0.421	1.01	1.15	0.299	1.42	0.533	0.192	0.729	1.02	0.86	0.642	1.17	0.235	-0.373 (inactive)
CCCCCCCCCCC(O)C1C=CC2C(=O)N(C)C(=O)C2N1NC(=O)OC(C)(C)C (stereo not given)	0.682	0.245 (inactive)	-0.0077	-0.124	0.344	1.24	-0.45	0.717	-0.409	1.12	0.179	0.995	0.723	0.907	-0.406	-0.531	-1.2	-0.19	0.474	-1.33 (inactive)
CC(c1ccccc1)C(O)C1C=CC2C(=O)N(c3ccccc3)C(=O)C2N1Nc1ccc([N+](=O)[O-])cc1 (stereo not given)	0.903	-0.122 (inactive)	0.158	-0.0211	0.526	2.95	0.0001	1.05	-0.661	1.12	1.75	1.25	0.605	1.03	1.03	0.328	-0.915	0.44	0.783	1.58 (inactive)
C=CCOC(=O)[C@H]1[C@@H]2C(=O)O[C@@H](c3ccccc3)[C@@H](c3ccccc3)N2[C@@H](c2ccc(OCCOC(=O)[C@@H]3C[C@@H]4C(=O)N[C@@H](CCCCN(C)C)C(=O)N4[C@@H]3c3ccc(O)cc3)cc2)[C@]12C(=O)Nc1ccccc12	-0.568	0.685 (inactive)	0.137	0.0002	0.297	2.58	0.949	1.31	1.44	1.14	1.57	1.14	0.0515	0.503	1.38	1.48	-1.49	1.54	0.382	-3.27 (inactive)
C=CCC(OC(C)=O)[C@@H]1[C@@H](N(Cc2cc3ccccc3o2)C(=O)Cc2ccc(F)cc2)c2cc(OCCCO)ccc2N1C(=O)c1ccc2ccccc2c1 (stereo not given in full)	-0.379	0.749 (inactive)	-0.118	-0.0904	0.31	-0.234	0.0099	-0.741	-0.173	-0.679	-0.232	-0.835	-0.167	-1.03	0.722	-0.143	1.08	0.777	0.181	-0.514 (inactive)
